Bioassay records from PubChem.
Shown is part of a subset that was picked to be rich in hits.
Pf apPOL inh: Pf-apPOL DNA polymerase inhibition. AID 1794808. Recombinant Pf-apPOL, molecular beacon fluorescence, 1.5 h. 210,000 compounds, 0.25% hits. inhibition, % at 10 µM
mHTT CaM bind: mHTT-calmodulin interaction abrogation; AID 1671202; inhibition, % at 15 µM; P42858; 190,000 compounds, 3.6% hits; AlphaScreen His-mHTT/GST-CaM binding, luminescence;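 also: 0% = both proteins with DMSO and 100% = one protein alone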
* hit, by the source's call; . = no result given; ! = a repeat was not active. Rule as the data show it: active = inhibition above about 50%; inactive = the rest.

SMILES	Pf apPOL inh	mHTT CaM bind
Cc1ccc(-c2csc3c(=O)n(CC(=O)NCCc4ccccc4)cnc23)cc1	-2.9	-18.2
O=C(c1ccccc1)N1CCC2(C1)Nc1cccnc1NC2=NCc1ccccc1 (centres undefined)	-1.4	6.8
CC1C(=O)N(Cc2cn(Cc3ccco3)nn2)CCS(=O)(=O)N1Cc1ccc(-c2ccc(F)cc2Cl)cc1 (centres undefined)	4.4	81.0*
O=C(c1cc2cn(C3CC3)cc2s1)N1CCN(C2CCCCC2)CC1	0.0	54.8*
Cc1nc(C2CCCCN2Cc2cccc(C#N)c2)no1 (centres undefined)	-1.1	-3.4
O=[N+]([O-])c1cc(CN2CCN(c3ccccc3)CC2)c(O)c2ncccc12	1.5	100.3*
COc1nn(C)cc1C(=O)Nc1nnc(-c2ccco2)o1	-0.5	-5.4
Cc1cc(C)c(S(=O)(=O)N=C2C=CC(=O)C(Br)=C2)cc1C	-7.1	58.0*
CCc1cc2c(=O)c(-c3ccc4c(c3)OCCO4)c(C)oc2cc1OCC(=O)OC	54.8*	6.1
COc1cc(OC)c2ccc(=O)oc2c1C(CCN1CCCC1)c1ccc(N(C)C)cc1 (centres undefined)	-0.1	46.2
COc1ccccc1CN1CCc2nc(Nc3ccc4c(c3)OCCO4)ncc2C1	-2.9	32.9
Cc1cc2c(cc1C)N[C@]1(C[C@H]3CCCC(=O)N4CC[C@@H](C1)[C@@H]34)C(=NCc1ccccc1)N2	1.6	33.9
COc1cccc(Oc2c(C)oc3c4c(ccc3c2=O)OCN(Cc2ccccn2)C4)c1	-88.4	100.3*
O=C(NCC1CC1)c1ccc(NC(=O)C2CCC2)cc1N1CCOCC1	-0.2	2.2
CCC(=O)N1CCc2cc(Br)cc(S(=O)(=O)NCc3ccccn3)c21	-5.6	-4.0
COc1ccc(Oc2nc3c(c(=O)n(Cc4ccccc4)c(=O)n3C)n2C)cc1	65.1*	18.0
O=C(O)c1ccc(NC(=O)c2cc3ccccc3o2)cc1	-0.6	0.5
O=C(c1ccccc1)c1ccc(OC(=O)N2CCCCC2)cc1	-6.1	-11.0
O=C(Nc1cccc2ncccc12)C(c1ccccc1)n1cccc1 (centres undefined)	26.0	78.0*
O=C1Nc2ccc(Br)cc2/C1=C/c1ccc(Br)cc1	2.5	35.0
CCN1CCN(Cc2c(O)ccc3c2OC(=Cc2ccccc2OC)C3=O)CC1	-7.0	-2.9
Cc1ccc(C)c(N2CCN(C(=O)c3cccc(-c4nccnc4N(C)C)c3)CC2)c1	-0.3	43.9
Cc1ccc(C2Oc3ccccc3C3=C2C(c2ccc(F)cc2)n2ncnc2N3)cc1 (centres undefined)	2.0	3.0
CC(=O)N1CCC(n2c(C)nc(C(=O)NC3CCN(Cc4ccccc4)CC3)c2C)CC1	-3.0	18.7
c1coc(CN2COc3cc4c(cc3C2)OCN(Cc2ccco2)C4)c1	.	3.0
SMILES	Pf apPOL inh	mHTT CaM bind
O=C1NCCCn2nc(C3CCN(C(=O)c4n[nH]c5ccccc45)CC3)cc21	-1.8	1.1
COC(=O)Cc1cc(OC)c(OC)cc1[N+](=O)[O-]	-0.9	0.9
O=C(Nc1ccccc1C(=O)Nc1cccnc1)c1ccccc1	50.6*!	-3.0
Nc1nc(NC(=O)c2ccc(Cl)cc2)nn1-c1ccccc1	-3.4	1.6
COc1ccc(-c2nc3ccc(N=Cc4cc5c(cc4[N+](=O)[O-])OCO5)cc3o2)cc1	-4.6	21.0
O=c1oc2c(Br)c(O)c(Br)cc2s1	-6.0	43.0
O=C(Nc1ccccc1Cl)c1cnc(-c2ccc(F)cc2)nc1-c1ccncc1	2.0	-1.7
COc1ccc(C2CCCN2C(=O)c2cc(C(F)(F)F)n(C)n2)cc1 (centres undefined)	-7.7	-6.5
Cn1cnc2cc(CNC(=O)c3ccsc3)ccc21	5.8	-8.4
COc1ccc(CNC(=O)C2CC(c3ccc(OC)c(OC)c3)=NO2)cc1 (centres undefined)	-1.0	-2.4
O=C(CCc1ccccc1)N1CCN(c2nnc3ccc(C(F)(F)F)cn23)CC1	-3.9	2.9
Cc1[nH]nc2nc(SCC(=O)NCC3CCCO3)n(-c3ccc(Br)cc3)c(=N)c12 (centres undefined)	-6.1	52.0*
COc1ccccc1Cc1noc(C2CN(C(=O)c3ccc4nsnc4c3)C2)n1	-3.7	14.3
CC(=O)N1c2ccccc2NC2=C(C(=O)CC(C)(C)C2)C1c1ccc([N+](=O)[O-])o1 (centres undefined)	1.1	1.6
O=C(c1cc2ccccc2[nH]1)N1CCC2(C1)NC(=O)N(Cc1ccc(Cl)cc1)C2=O (centres undefined)	0.6	9.2
COc1ccc(Cl)cc1S(=O)(=O)NCCC1CCN(C(=O)c2ccccc2)CC1	-3.1	76.7*
CC1C(=O)N(Cc2cn(Cc3ccco3)nn2)CCS(=O)(=O)N1Cc1ccc(-c2ccccc2Cl)cc1 (centres undefined)	-2.8	76.8*
O=C(Nc1ccc(N2CCOCC2)c(Br)c1)c1cccs1	-0.5	0.2
Cc1cc(N2CCN(C)CC2)nc2ccc(NC(=O)/C=C/c3cccc(Cl)c3)cc12	-7.9	94.0*
